Among all 280,000 compounds or so, about 820 (0.29%) were called active. A call without a number means that no potency is given here. About 1% were inconclusive and are not listed. The call rests on the fitted dose curve; in most records, active means well fitted curve in either direction with a large enough effect; inconclusive means small, poorly fitted or top-dose-only effect; inactive means flat fitted curve, though single readings scatter. The full list was thinned out, with actives kept by preference.
Potency means the concentration at half of the fitted maximal effect; tags describe the fitted curve by direction and shape or compound fluorescence and quenching.

The test can be described thus: Total Fluorescence Counterscreen for Inhibitors of the Interaction of Thyroid Hormone Receptor and Steroid Receptor Coregulator 2. To be noted: TRb/SRC2 Texas Red total fluorescence interference; series mostly up to 106 µM. The source says:
NIH Molecular Libraries Probe Production Network [MLPCN]
NIH Chemical Genomics Center [NCGC]
Assay Provider: R. Kip Guy, St. Jude Children's Research Hospital
Thyroid receptor (TR) regulates many homeostatic processes including basal metabolism, cardiovascular function, body weight, and lipid trafficking. TR modulators are potential therapeutics for obesity and hyperlipidemias but current thyroid analogs have undesirable side effects, particularly cardiac stimulation. To identify inhibitors that specifically prevent the interaction of TR with the steroid receptor […] 2 (SRC2), a fluorescence polarization assay was screened. This assay detects interaction of the ligand-binding domain of human TRb with a Texas Red labeled SRC2 peptide, corresponding to a 20 amino acid region of the nuclear receptor interaction domain (Arnold et al., 2006). Total fluorescence (555 nm excitation and 632 nm emission) was measured to identify potential fluorescent and light absorbing compounds. Such compounds may be artifacts that interfere with the fluorescence polarization assay.
Arnold, L. A.; Estebanez-Perpina, E.; Togashi, M.; Shelat, A.; Ocasio, C. A.; McReynolds, A. C.; Nguyen, P.; Baxter, J. D.; Fletterick, R. J.; Webb, P.; Guy, R. K. A high-throughput screening method to identify small molecule inhibitors of thyroid hormone receptor coactivator binding. Sci STKE 2006, p 13.
NCGC Assay Protocol Summary:
For screening, 5 uL/well 0.6 uM TRb and 20 nM SRC2 Texas Red in protein buffer (20mM Tris hydrochloride, 100mM NaCl, 10% glycerol, 1mM EDTA, 0.01% NP-40, 1mM DTT, 1uM T3 and 5% DMSO) was dispensed into black solid 1536-well plates (Grenier) using a solenoid-based dispenser. Following transfer of 23 nL compound or DMSO vehicle by a pin tool, the plates were centrifuged 15 s at 1000 RPM and incubated 5 hr at ambient temperature. The plates were read by an Envision (Perkin Elmer) to detect fluorescence polarization of SRC2 Texas Red (555 nm excitation and 632 nm emission). Data were normalized to unbound (all components except TRb) and bound SRC2 Texas Red controls. Total fluorescence (TF) was calculated as follows: TF = S + 2P where S and P are fluorescence readings in the parallel and perpendicular channels, respectively.
Keywords: NIH Roadmap, MLPCN, MLI, MLSMR, qHTS, NCGC, qHTS, thyroid hormone receptor, steroid receptor coactivator, fluorescence polarization
(Counterscreens check selectivity or assay interference.)
`Cc1cc2oc(=O)cc(CN3CCN(S(=O)(=O)c4cccs4)CC3)c2cc1C(C)C`: the Potency was 7.08 µM [quencher] (active).

As to `C[Si](C)(C)N[Si](C)(C)C`, the Potency entry is “inactive”.

In the case of `COc1ccc(OC)c(NC(=O)CSC2=Nc3ccccc3C3=NC(CC(=O)NCc4ccc(F)cc4)C(=O)N23)c1` (stereo unspecified), the Potency entry was “inactive”.

Turning to `CC1CN(C(=O)N2CCC(C(=O)NCc3ccco3)CC2)c2cc(Cl)ccc2O1` (stereo unspecified), the Potency result is “inactive”.

With `COc1cc(OC)c(-n2c(C)cc(C=O)c2C)cc1Cl`, the Potency entry is “inactive”.

Turning to `CCCNC(=O)C(CC)n1nc(CC)n2c(cc3oc(C)cc32)c1=O` (stereo unspecified), the Potency is 22.4 µM [quencher] (active).

Turning to `CCn1c(=O)c(=O)n(CC)c2cc(N3CCCCC3)c(NC(=O)c3ccc(Cl)cc3)cc21`, the Potency result was “inactive”.

In the case of `CC(Sc1oc(-c2ccco2)nc1S(=O)(=O)c1ccc(Br)cc1)c1ccccc1` (stereo unspecified), the Potency entry was “inactive”.

As to `O=C(Cn1c(=O)n(Cc2cccs2)c(=O)c2cccnc21)Nc1ccc(F)cc1`, the Potency entry was “inactive”.

As to `COCCNC(=O)Nc1ccc2nc(-c3ccco3)c(-c3ccco3)nc2c1`, the Potency was 28.2 µM [quencher] (active).

On to `Cc1ccc(S(=O)(=O)n2nc(-c3ccc(Cl)cc3)nc2NCc2ccccc2)cc1`, for which the Potency was 1000 µM [quencher] (active).

Turning to `Cc1ccccc1C(=O)Nc1nnc(S(=O)(=O)N(C)c2ccc(Cl)cc2)s1`, the Potency is 31.6 µM [quencher] (active).

Consider `COc1cc(OC)cc(C(=O)Nc2ccc3nc(Nc4cccc(C(F)(F)F)c4)cc(C)c3c2)c1`, for which the Potency entry was “inactive”.

For `COc1ccc(CCNC(=O)c2cc3cccc4c3n2CC(C)S4)c(OC)c1OC` (stereo unspecified), the Potency entry is “inactive”.

Turning to `O=C(CCn1c(=O)oc2ccccc21)Nc1ccon1`, the Potency result is “inactive”.

In the case of `COc1ccccc1NC(=O)CSc1oc(-c2ccco2)nc1S(=O)(=O)c1ccc(Br)cc1`, the Potency entry is “inactive”.

For `CCOC(=O)c1ccc(NC(=O)CC2C(=O)N(c3cccc(OC)c3)C(=O)N2C2CCCCC2)cc1` (stereo unspecified), the Potency entry is “inactive”.

Take `Cc1cc(C)c(N)c(Cl)c1`: the Potency result was “inactive”.

On to `CC1(C)C(=O)N(Cl)C(=O)N1Cl`, for which the Potency result was “inactive”.

On to `Cc1cccc(Cc2c(C)nc3nc(SCc4ccccc4Cl)nn3c2C)c1`, for which the Potency result was “inactive”.

For the molecule `CCc1cnc2c(c1SCC(=O)N1CCC(C)CC1)c(=O)n(C)c(=O)n2C`, the Potency result was “inactive”.

With `Oc1ccc(O)c2c(O)cccc12`, the Potency was 28.2 µM [quencher] (active).

Turning to `Cn1c(=O)c2c(ncn2CC(=O)Nc2cccc(C(F)(F)F)c2)n(C)c1=O`, the Potency result is “inactive”.

As for `COc1cccc(NC(=O)C2CCN(c3cc(C)nc4c(-c5ccc(Cl)cc5)c(C)nn34)CC2)c1`, the Potency is 89.1 µM [quencher] (active).

Regarding `Cc1nc2nc(SCC(=O)NC3CCC(C)CC3)nn2c(C)c1Cc1ccccc1Cl` (stereo unspecified), the Potency entry is “inactive”.

As for `CCN(C(=O)Cn1cc(S(=O)(=O)N2CCN(c3ccccc3F)CC2)c2ccccc2c1=O)c1ccc(C)c(C)c1`, the Potency result is “inactive”.

With `COc1ccc(CNc2nc(-c3ccc(Cl)cc3)nn2S(=O)(=O)c2ccc(C)cc2)cc1`, the Potency result is “inactive”.

With `O=c1cc(-c2ccc(O)c(O)c2)oc2cccc(O)c12`, the Potency entry is “inactive”.

In the case of `COc1ccccc1CNC(=O)Cn1nc(C)c2nn(-c3ccc(Cl)cc3)c(C)c2c1=O`, the Potency entry was “inactive”.

As for `COc1ccccc1CNC(=O)c1ccccc1NC(=O)c1nsc2ccccc12`, the Potency entry was “inactive”.

Regarding `CC(C)(C)OC(=O)N1CCC(c2c(C(=O)NCc3ccccn3)cnn2-c2ccc(F)cc2)CC1`, the Potency entry is “inactive”.

With `COC(=O)c1cc(NC(=O)c2sc3ccccc3c2Cl)cc(C(=O)OC)c1`, the Potency result was “inactive”.

On to `Cc1ccc(Cl)cc1N(C)C(=O)Cn1nc(Cc2cccnc2)c2ccccc2c1=O`, for which the Potency entry was “inactive”.

Regarding `O=S(=O)(c1cccs1)N1CCN(Cc2ccccc2)CC1`, the Potency entry is “inactive”.

For the molecule `CN(C(=O)CSc1nnc(NC(=O)Nc2ccccc2)s1)c1ccccc1`, the Potency entry was “inactive”.

`Cn1nnnc1SCCCNCc1ccc(Cl)cc1`: the Potency entry is “inactive”.

Turning to `CCOc1cc(NC(=S)NCc2ccco2)c(OCC)cc1NC(=O)c1ccco1`, the Potency result was “inactive”.

Consider `Cc1ccccc1CNC(=O)CCc1cn(Cc2ccccc2C)c2ccccc12`, for which the Potency result is “inactive”.

Consider `COC(=O)c1ccc(CSc2nncn2N)cc1`, for which the Potency result was “inactive”.

Turning to `CCOC(=O)c1ccc(NC(=O)CCS(=O)(=O)c2ccc3c(c2)oc(=O)n3C)cc1`, the Potency entry is “inactive”.

In the case of `COc1ccc(Cl)cc1NC(=O)CCn1c(=O)c2cccn2c2ccccc21`, the Potency entry is “inactive”.

For `CCOc1ccc2nc(N3CCC(C(=O)Nc4cc(C)ccc4C)CC3)sc2c1`, the Potency result was “inactive”.

Turning to `COc1cc(C(=O)NCC(c2ccc(Cl)cc2)N2CCOCC2)cc(OC)c1OC` (stereo unspecified), the Potency result was “inactive”.

As to `Cc1ccc(C)c2sc(NC(=O)c3ccc(S(=O)(=O)N4CCCC4)cc3)nc12`, the Potency result was “inactive”.

On to `CCc1ccccc1N1C(=O)CN(S(=O)(=O)CC)CC1(C)C(=O)NC1CCCCC1` (stereo unspecified), for which the Potency is 17.8 µM [quencher] (active).

For `COc1ccc(C)cc1N(CC(=O)N1CCC(C)CC1)S(=O)(=O)c1ccc(C)cc1`, the Potency result was “inactive”.

In the case of `Cc1c(-c2nc(-c3ccc4c(c3)OCO4)no2)nnn1-c1ccc(Br)cc1F`, the Potency result was “inactive”.

For `O=C(Nc1ccon1)c1sc2ccccc2c1Cl`, the Potency entry was “inactive”.

As to `CCOC(=O)c1c(NC(=O)Cc2coc3ccc(CC)cc23)sc2c1CCC2`, the Potency result is “inactive”.

On to `Cc1ccc(S(=O)(=O)N(Cc2nc(-c3ccc(Cl)cc3)no2)C2CCCCC2)cc1`, for which the Potency entry is “inactive”.

`CCOc1ccc2nc(C(=O)N3CCCC(C)C3)sc2c1` (stereo unspecified): the Potency entry was “inactive”.

As for `CCOCCCNC(=O)c1c(NC(=O)Cc2coc3c(C)c(C)ccc23)sc2c1CCC2`, the Potency entry is “inactive”.

Regarding `O=C(Nc1ccc(N2CCOCC2)cc1)c1ccc2c(c1)OCO2`, the Potency entry was “inactive”.

Turning to `Cc1nn(-c2ccc(F)cc2)c(-n2cccc2)c1C(=O)N1CCN(c2ccccc2)CC1`, the Potency result was “inactive”.

Take `c1ccc(CNc2ncnc3[nH]ncc23)cc1`: the Potency entry was “inactive”.

`CCN(CC)c1nn2c(=O)c(C(=O)NCCc3ccccc3)cnc2s1`: the Potency result is “inactive”.

With `Cc1cccc(C(C)C)c1NC(=O)C(NS(=O)(=O)c1cccc2nsnc12)c1ccccc1` (stereo unspecified), the Potency entry was “inactive”.

As to `Cc1ccccc1OCCSc1nc2ccc(NC(=O)c3ccco3)cc2s1`, the Potency entry is “inactive”.

For `COc1ccc(-c2c(C)nn3c(N4CCC(C(=O)N5CCCCC5)CC4)cc(C)nc23)cc1OC`, the Potency entry was “inactive”.

As for `CCCOc1ccc(N/C=C/C(=O)C(C)(C)C)cc1`, the Potency entry is “inactive”.

As to `O=C(NCCc1ccccc1)c1cnc2sc(N3CCCC3)nn2c1=O`, the Potency result was “inactive”.

Source of the values: PubChem BioAssay AID1479 (National Center for Advancing Translational Sciences (NCATS), 2009).
